From the supplement of paper PMC11417369 come the findings set out here.

± gives the standard deviation of the averaged measurements. Over roughly 25,000 sequences, “ln(normalized median fluorescence intensity)” has its median near 8.9; the highest 2% begin near 10. The sample holds the highest values, similar sequences and a random draw of the others, so the mix is not that of the screen.

The subject of the experiment is PfAP2-LT AP2 domain (GST-tagged). The experiment in a line: gcPBM binding intensity (ln(normalized median fluorescence intensity)); higher = stronger DNA binding. A digest of the protocol: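 Each value is the highest Masliner-normalised natural-log median intensity across replicate spots of either orientation of a probe. The probes were primer-extended double-stranded 36-bp intergenic genomic sequences on an Agilent 4 × 180k array, alongside negative controls, exposed for 1 h to GST-tagged P. falciparum DNA-binding domains expressed in E. coli. Bound protein was picked up with Alexa488 anti-GST antibody and scanned at 488 nm.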
For “AAATAAAAAAAAAAAAAAAATAACTTAAATGGGATA [TGCATGCA_negctrl_site595]”, the “gcPBM binding intensity (ln)” value is 8.33 ± 0.58.
In the case of “ATAAATAAAGGACACACACACACACTAGAAAAAAAA [CACACA_site5450]”, the “gcPBM binding intensity (ln)” value was 10.2 ± 0.3.
Under “TTATTATTAAGACACACACACAAAAAAAAAAAAAAA [CACACA_site6805]” stands 9.26 ± 0.46.
Under “TAAACAGAAGCACATACACACACTCAAAAAAAAAAA [CACACA_site3051]” stands 9.53 ± 0.39; under “AAAAAAAGAAAAAAAACACACACAAATATAAATAAA [CACACA_site8309]”, 9.46 ± 0.39.
On to “ATTATACACGCGCGCACACACAACAAAAAAAAAAAA [CACACA_site7630]”, for which the “gcPBM binding intensity (ln)” value was determined as 9.43 ± 0.48.
On to “TGTGAATATATCTTTAAAAAGGATAAATAATAATTT [CACACA_negctrl_site507]”, for which the “gcPBM binding intensity (ln)” value was found to be 8.47 ± 0.52.
With “TGAGGTAACTAAATATGTACGTAACGAAGATACATA [XGTACX_site8231]”, the “gcPBM binding intensity (ln)” value amounted to 8.96 ± 0.5.
In the case of “AGGAATATAAAGTGCACACATAATTTGGGGGCAAAA [CACACA_site258]”, the “gcPBM binding intensity (ln)” value is 9.25 ± 0.44.
For the sequence “AACAAATACGAACACACACACACACTAAAAAAAAAA [CACACA_site6386]”, the “gcPBM binding intensity (ln)” value turned out to be 10.3 ± 0.2.
Regarding “TTTGTAAAACTATATTGTACTTTTATATATCTACAA [XGTACX_site5507]”, the “gcPBM binding intensity (ln)” value came out at 8.56 ± 0.47.
Turning to “AACACGCGCAGACACACACACACACCCACATATATA [CACACA_site2205]”, the “gcPBM binding intensity (ln)” value was 10.3 ± 0.27.
As to “AAAAAAAAAAAAAATACACACACACCGATATATATA [CACACA_site8142]”, the “gcPBM binding intensity (ln)” value is 9.775 ± 0.092.
On to “TATAAAAAATAAAATACACACACATATATATATATA [CACACA_site8365]”, for which the “gcPBM binding intensity (ln)” value turned out to be 9.74 ± 0.28.
For “TAATTATGCAGACACACACACACACGCAACTAAAAA [CACACA_site7253]”, the “gcPBM binding intensity (ln)” value came out at 10 ± 0.3.
Under “AAAATACACAGACACACACACATATAAATAAATATT [CACACA_site7871]” stands 9.79 ± 0.19.
For “ATACTAAAAAGTATCTGTACTTATTTTAAAAATAAA [XGTACX_site4116]”, the “gcPBM binding intensity (ln)” value was found to be 8.19 ± 0.53.
On to “AATTAATAACAAAATAAACACACATATATAAATACA [CACACA_site8456]”, for which the “gcPBM binding intensity (ln)” value turned out to be 9.03 ± 0.38.
In the case of “CACTAAAATAAACACACACACACACCGATATATATA [CACACA_site9379]” it was 9.96 ± 0.014; in that of “TAACTTTGAAAAGATGGTACACAATAATATATATAT [XGTACX_site8667]”, 8.83 ± 0.35.
Consider “TACACGCATAAACACACACACACACCCATATATATA [CACACA_site8114]”, for which the “gcPBM binding intensity (ln)” value came to 10.24 ± 0.05.
In the case of “ACATTCTATATATACACACATACATAATAAAGAAAG [CACACA_site2771]” it was 9.05 ± 0.4; in that of “GATAAATTAAAACACACACACATATATATATATATA [CACACA_site3962]”, 9.99 ± 0.042; in that of “ATTTTAGATGAAAAAGCACACAACATATATATATAT [CACACA_site2295]”, 9.44 ± 0.38.
